Assay results reported in PubChem BioAssay AID1159580 (chemical genetic matrix, 2015).
Screen size: about 5,500 compounds; about 2,000 (36%) were called active. Inconclusive results (about 18%) are left out. Rule as the data show it: active = normalized growth mostly below about 0.91 (no sharp cut-off); inconclusive = no clear call, values can overlap the other calls; inactive = mostly above about 0.92. Some of the results follow.

Assay: chemical genetic growth profiling, strain panel (AID 1159580);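 also: tested at 20 µM; growth read once vehicle control cultures reached saturation at 30 °C; 1 = growth at the plate median or of vehicle wells; lower values mean less growth of the strain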
Details: S. cerevisiae deletion strains, growth OD

Measured: normalized growth

CCC(C)[C@H]1O[C@]2(CC[C@@H]1C)C[C@@H]1C[C@@H](C/C=C(\C)[C@@H](OC3C[C@H](OC)C(O[C@H]4C[C@H](OC)[C@@H](O)[C@H](C)O4)[C@H](C)O3)[C@@H](C)/C=C/C=C3\CO[C@@H]4[C@H](O)C(C)=C[C@@H](C(=O)O1)[C@]34O)O2 (stereo partly drawn)
inactive: locus YHR030C, strain SLT2, active compounds read low 0.995 | locus YHR079C, strain IRE1, active compounds read low 0.992 | locus YJL095W, strain BCK1, active compounds read low 0.964 | locus YJR066W, strain TOR1, active compounds read low 0.941 | locus YLR113W, strain HOG1, active compounds read low 0.993 | locus YNL183C, strain NPR1, active compounds read low 0.948 | locus YOR231W, strain MKK1, active compounds read low 1 | locus YPL256C, strain CLN2, active compounds read low 0.94
